From PubChem BioAssay
Several values for one entry are separate records, joined by “and”; a condition that tells them apart may be missing. Equal entries are not always repeated. Results filed as inconclusive are left out. Activity calls are given as the source filed them. Unless noted, cut-off not given; nearly all actives show AC50 up to about 26 µM.

Tests used:
[1] = growth inhibition of DIPG glioma cells, dose response, cell-based, SU-DIPG-XVII, MIPE5.0, CellTiter-Glo, qHTS (AID 1347060); conditions: SU-DIPG-XVII viability, CellTiter-Glo ATP luminescence;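 on AC50: cells exposed to compound for 48 hours before viability readout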
[2] = growth inhibition of DIPG glioma cells, dose response, cell-based, SU-DIPG-XIII, MIPE4.0, CellTiter-Glo, qHTS (AID 1347061; cut-off not given, nearly all actives have AC50 up to about 37 µM;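 further: cells exposed to compound for 48 hours before readout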); conditions: SU-DIPG-XIII viability, CellTiter-Glo ATP luminescence
[3] = growth inhibition of DIPG glioma cells, dose response, cell-based, JHH-DIPG-1, MIPE4.0, CellTiter-Glo, qHTS (AID 1347062; cut-off not given, nearly all actives have AC50 up to about 27 µM;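 on AC50: cells exposed to compound for two days before readout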); conditions: JHH-DIPG-1 viability, CellTiter-Glo ATP luminescence
[4] = growth inhibition of DIPG glioma cells, dose response, cell-based, SU-DIPG-IV, MIPE4.0, CellTiter-Glo, qHTS (AID 1347063; cut-off not given, nearly all actives have AC50 up to about 30 µM;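 further: compound exposure lasted 48 hours before the viability readout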); conditions: SU-DIPG-IV viability, CellTiter-Glo ATP luminescence
[5] = growth inhibition of DIPG glioma cells, dose response, cell-based, SU-DIPG-XIII, MIPE5.0, CellTiter-Glo, qHTS (AID 1347064; cut-off not given, nearly all actives have AC50 up to about 23 µM;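 on AC50: cells exposed to compound for 48 hours before the viability read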); conditions: SU-DIPG-XIII viability, CellTiter-Glo ATP luminescence
[6] = viability loss in pontine glioma line – cell-based, SU-DIPG-XXV, MIPE5.0, CellTiter-Glo, qHTS, dose response (AID 1347065); conditions: CellTiter-Glo ATP luminescence;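 further: cells exposed to compound for 48 hours before ATP readout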
[7] = SU-DIPG-VI glioma cell viability, MIPE4.0 library, CellTiter-Glo luminescence, qHTS (AID 1347066; cut-off not given, nearly all actives have AC50 up to about 30 µM;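 further: cells exposed to compound for 48 hours before readout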); conditions: CellTiter-Glo ATP luminescence
[8] = JHH-DIPG-1 glioma cell viability, MIPE5.0 library, CellTiter-Glo luminescence, qHTS (AID 1347067); conditions: JHH-DIPG-1 glioma viability, CellTiter-Glo ATP luminescence;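 further: cells exposed to compound for 48 hours before readout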
[9] = modifiers of HSF1 nuclear foci, imaging, Selleck Cancer Library (AID 1347162; in the data active means plate-normalised HSF1 focus index below about 0.46); conditions: human cells, at 10 µM; SSMD: measured here: HSF1 foci SSMD mean; cell count: measured here: cell number; plate-normalised HSF1 focus index: stronger effect = lower value
[10] = SU-DIPG-XXV glioma cell viability, MIPE5.0 library, qHTS (AID 1347068; cut-off not given, nearly all actives have IC50 up to about 30 µM;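 on IC50: cells exposed to compound for 48 hours before viability readout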)
[11] = sensitizers of A549 cells to miR-34 induction, primary screen, imaging, A549 dox-inducible miR-34, nuclei and caspase counts (AID 1347080;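 active means compounds whose cell count with miR-34 switched on is under 0.7 times the count with it off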); conditions: A549 miR-34 inducible, Hoechst nuclei count, 48 h
[12] = survival rescue of mitochondrial mutant cells in low glucose, primary screen, MELAS cybrids, Rieske KO mouse fibroblasts, CellTiter-Glo (AID 1508586;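 active means mean z-score across replicates of 1.96 or higher in either the MELAS or the Rieske mutant cell line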;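 further: z relative to plate mean and SD of compound and empty wells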)
[13] = stronger effect = lower value, cell number ratio, induced over uninduced
[14] = measured here: relative caspase fold change +Dox/-Dox
[15] = measured here: total cells with miR-34 induction, stronger effect = lower value
[16] = measured here: total cells without miR-34 induction
[17] = MELAS cybrid survival, CellTiter-Glo 48 h, stronger effect = higher value
[18] = Rieske KO mouse fibroblast survival, CellTiter-Glo 72 h

CN(C)C[C@@H]1CCn2cc(c3ccccc32)C2=C(C(=O)NC2=O)c2cn(c3ccccc23)CCO1
AC50 [1]: 26.3 µM (active)
AC50 [2]: 16.6 µM (active)
AC50 [3]: 29.6 µM (active)
AC50 [4]: 16.6 µM (active)
AC50 [5]: 9.34 µM (active)
AC50 [6]: 18.6 µM (active)
AC50 [7]: 13.2 µM (active)
AC50 [8]: 7.42 µM (active)
SSMD [9]: 3.92
cell count [9]: 6860
plate-normalised HSF1 focus index [9]: 1.24 (inactive)

COc1cc2ncnc(Nc3ccc(F)c(Cl)c3)c2cc1NC(=O)/C=C/CN1CCCCC1
AC50 [1]: 14.8 µM (active)
outcome [2]: inactive
AC50 [3]: 18.7 µM (active)
AC50 [4]: 20.9 µM (active)
AC50 [5]: 18.6 µM (active)
AC50 [6]: 9.34 µM (active)
AC50 [7]: 20.9 µM (active)
IC50 [10]: 10.5 µM (active)
SSMD [9]: 1.69
cell count [9]: 6970
plate-normalised HSF1 focus index [9]: 1.09 (inactive)

C[C@@H]1CCN(C(=O)CC#N)C[C@@H]1N(C)c1ncnc2[nH]ccc12
outcome [1]: inactive
outcome [2]: inactive
outcome [3]: inactive
outcome [4]: inactive
outcome [5]: inactive
outcome [6]: inactive
outcome [7]: inactive
outcome [8]: inactive
SSMD [9]: 3.28
cell count [9]: 7280
plate-normalised HSF1 focus index [9]: 1.17 (inactive)

COC(=O)N1CCN(Cc2cccc(NC(=O)Nc3ccc(C)nc3)c2F)CC1
outcome [1]: inactive
outcome [2]: inactive
outcome [3]: inactive
outcome [4]: inactive
outcome [5]: inactive
outcome [6]: inactive
outcome [7]: inactive
outcome [8]: inactive
fold change [11, 13]: 0.947 (inactive)
fold change [11, 14]: 1.41
cell count [11, 15]: 9170
cell count [11, 16]: 9680
z-score [12, 17]: -0.446 (inactive)
z-score [12, 18]: 0.371

CC[C@H]1OC(=O)[C@H](C)C(=O)[C@H](C)[C@@H](O[C@H]2O[C@H](C)C[C@H](N(C)C)[C@H]2O)[C@](C)(OC)C[C@@H](C)C(=O)[C@H](C)[C@H]2N(CCCCn3cnc(-c4cccnc4)c3)C(=O)O[C@]12C
AC50 [1]: 26.3 µM (active)
outcome [2]: inactive
outcome [3]: inactive
outcome [4]: inactive
outcome [5]: inactive
outcome [6]: inactive
outcome [8]: inactive

CC(=O)O[C@H]1C[C@@H]2CC[C@@H]3[C@H](CC[C@@]4(C)[C@H]3C[C@H]([N+]3(C)CCCCC3)[C@@H]4OC(C)=O)[C@@]2(C)C[C@@H]1[N+]1(C)CCCCC1
outcome [1]: inactive
outcome [2]: inactive
outcome [3]: inactive
outcome [4]: inactive
outcome [5]: inactive
outcome [6]: inactive
outcome [7]: inactive
outcome [10]: inactive
fold change [11, 13]: 1.08 (inactive) and 0.979 (inactive) and 0.882 (inactive)
fold change [11, 14]: 0.886 and 0.709 and 0.967
cell count [11, 15]: 10300 and 9210 and 9980
cell count [11, 16]: 9560 and 9410 and 11300
z-score [12, 17]: -0.0905 (inactive) and -0.925 (inactive)
z-score [12, 18]: -1.19 and -0.284
